A selection: hits, their analogues and other compounds. The true share with any hit is near 4.1%.
Mdm2-MdmX inh = inhibitors of human Mdm2/MdmX interaction; O15151+Q00987; SaOS-2 split-luciferase Mdm2/MdmX complementation, luminescence; inhibition, % at 8 µM; hit rate 3% among 330,000;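 active = inhibition of at least 50% at 8 µM in the primary screen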
Target sequence (O15151 whole entry, looked up): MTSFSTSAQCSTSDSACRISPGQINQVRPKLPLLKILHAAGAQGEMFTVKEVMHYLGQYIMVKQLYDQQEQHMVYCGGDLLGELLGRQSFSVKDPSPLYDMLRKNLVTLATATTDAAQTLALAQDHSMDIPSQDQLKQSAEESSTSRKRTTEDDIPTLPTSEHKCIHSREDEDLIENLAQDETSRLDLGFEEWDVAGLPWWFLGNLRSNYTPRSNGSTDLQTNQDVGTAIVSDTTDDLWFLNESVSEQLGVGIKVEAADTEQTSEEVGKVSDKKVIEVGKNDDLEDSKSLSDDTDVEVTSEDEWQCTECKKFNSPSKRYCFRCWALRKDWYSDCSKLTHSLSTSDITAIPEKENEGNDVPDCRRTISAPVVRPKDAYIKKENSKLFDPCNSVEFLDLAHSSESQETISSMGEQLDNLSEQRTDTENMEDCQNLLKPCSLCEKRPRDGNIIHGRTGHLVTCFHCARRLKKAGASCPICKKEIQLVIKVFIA
Target sequence (Q00987 whole entry, looked up): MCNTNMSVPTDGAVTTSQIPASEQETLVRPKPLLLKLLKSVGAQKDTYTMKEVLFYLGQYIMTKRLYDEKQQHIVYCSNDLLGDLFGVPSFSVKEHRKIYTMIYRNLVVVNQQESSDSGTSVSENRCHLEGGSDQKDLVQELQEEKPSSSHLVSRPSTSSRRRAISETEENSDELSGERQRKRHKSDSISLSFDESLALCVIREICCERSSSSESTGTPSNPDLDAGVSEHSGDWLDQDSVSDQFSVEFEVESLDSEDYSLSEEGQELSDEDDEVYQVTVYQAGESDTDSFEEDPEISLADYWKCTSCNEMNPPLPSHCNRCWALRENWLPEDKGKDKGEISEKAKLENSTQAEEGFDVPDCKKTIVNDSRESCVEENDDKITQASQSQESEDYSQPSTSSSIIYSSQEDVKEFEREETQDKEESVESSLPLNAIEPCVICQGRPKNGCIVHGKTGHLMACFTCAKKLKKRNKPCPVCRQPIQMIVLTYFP
aSyn 5UTR inh = MLPCN primary screen, SNCA 5' untranslated region | alpha-synuclein 5'UTR reporter, inhibitor activity | inhibition, % (tested at 7.5 µM) | hit rate 0.82% among 300,000 | AID 1813; in the data active = inhibition above about 60%;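 also: H4 neuroglioblastoma cells stably carrying SNCA 5'UTR luciferase fusion; 0% = DMSO wells and 100% = positive control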
Jurkat NFkB inh = lowers PMA/ionomycin-induced NF-kB signal in Jurkat cells; PMA/ionomycin-induced NF-kB luciferase reporter, luminescence; AID 435003; inhibition, % at 4 µM; hit rate 0.53% among 330,000; in the data active = inhibition above about 50%
KLF5 inhibitor = kruppel-like factor 5 inhibition; DLD-1 KLF5 promoter-luciferase reporter, luminescence; inhibition, % at 5 µM; hit rate 0.23% among 290,000; AID 1700;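 active = inhibition above a per-plate limit of that plate's mean compound inhibition plus 3 SD, cut at about 60% in these data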;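 also: 0% = DMSO wells and 100% = LY294002 at 200 µM; higher means less KLF5 promoter-driven luciferase light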
Gli-Sufu antag = antagonists of Gli-Sufu signaling; inhibition, % at 5 µM; Sufu-KO-LIGHT fibroblasts, Gli luciferase reporter luminescence; AID 588413; hit rate 0.74% among 340,000;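 active = inhibition above about 55%, limit read from the data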;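 also: 0% = DMSO-treated cells and 100% = wells with medium but no cells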
697 NFkB inh = inhibitors of the PMA/ionomycin-induced NF-kB reporter in 697 B cells; 697 B-cell NF-kB luciferase reporter, 16 h; inhibition, % at 4 µM; AID 435022; hit rate 0.33% among 330,000; in the data active = inhibition above about 35%
Gli-Sufu confirm = confirmation of Gli-SUFU pathway antagonists; shares compounds with Gli-Sufu antag; Sufu-KO-LIGHT cells, Gli luciferase reporter, luminescence; inhibition, % at 5 µM; hit rate 40% among 2,500; AID 602428;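 active = mean inhibition at 5 µM reaching about 45%, limit read from the data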;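 also: plate controls were DMSO-treated cells for no effect and wells lacking cells for full effect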
Gli cytotox = counter-screen for Gli-SUFU antagonists: cytotoxicity; hit rate 32% among 2,500; shares compounds with Gli-Sufu antag; Sufu-KO-LIGHT cells cytotoxicity, ATP luminescence; AID 651994; cytotoxicity, % at 5 µM;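 active = mean cytotoxicity at 5 µM above about 25%, limit read from the data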;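 also: cells exposed to compound overnight for roughly 16 to 18 hours; plate controls were DMSO wells with cells for no effect and medium without cells for full effect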
Wnt3a counter = Wnt3a reporter inhibition counter-screen; shares compounds with Gli-Sufu antag; Wnt-LIGHT cells, Wnt3a-driven luciferase reporter, luminescence; inhibition, % at 6.25 µM; hit rate 20% among 2,500;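 active = mean inhibition above about 25%, limit read from the data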
Numbers without * were called inactive; . = no result given.

SMILES	Mdm2-MdmX inh	aSyn 5UTR inh	Jurkat NFkB inh	KLF5 inhibitor	Gli-Sufu antag	697 NFkB inh	Gli-Sufu confirm	Gli cytotox	Wnt3a counter
CCOC(=O)c1c(N)sc(C(O)(C(F)(F)F)C(F)(F)F)c1-c1ccc(F)cc1	-2	7	-20	-1	53	-12	6	5	-56
N#Cc1ccc(COC(=O)C2CCC(=O)N2)cc1 (centres undefined)	-19	6	-4	-55	99*	-5	10	3	-5
Cc1cc(C)c2[nH]c(C(=O)Nc3ccc(F)cc3Br)cc2c1	16	-34	7	-30	-60	-28	.	.	.
CCOc1ccccc1NC(=O)COC(=O)c1c(CC)noc1C	-13	.	-7	.	67*	5	24	9	1
COc1cc(C(=O)Nc2ccc3c(c2)CCCN3C(=O)c2ccco2)c([N+](=O)[O-])cc1OC	5	7	19	.	5	7	.	.	.
Cc1cc(NC(=O)CSc2cc(Cl)ccc2Cl)n(-c2ccccc2)n1	12	-1	12	-14	52	-1	22	7	-5
O=C(NCc1ccccn1)c1ccc(Cn2cc(C(F)(F)F)ccc2=O)cc1	-4	-6	7	0	62*	6	10	3	-15
CCOC(=O)CC(=O)CSc1nnc2c(n1)[nH]c1ccccc12	8	-59	-21	-137	-8	-81	.	.	.
CCOC(=O)N1CCN(C(=O)c2ccc(CSc3ccc(Cl)cc3)cc2)CC1	20	12	27	-33	58*	13	48*	17	0
Cn1nc(C(C)(C)C)cc1C(=O)NCc1ccc2c(c1)OCO2	34	5	40	27	68*	5	68*	30*	43*
COC(=O)c1sc(S(=O)(=O)N2CCCCC2C)c(C(=O)OC)c1C (centres undefined)	-3	.	-8	.	1	15	.	.	.
COC(=O)C(C)Sc1nc2c(cnn2-c2ccc(Cl)cc2)c(=O)[nH]1 (centres undefined)	10	12	-8	-7	60*	-5	16	7	1
O=C(NCCc1c[nH]c2ccccc12)Nc1cccc2ccccc12	6	3	8	0	7	-23	.	.	.
Cc1cc(=O)n2nc(N3CCCC(C(=O)NCCCN4CC(C)CC(C)C4)C3)sc2n1 (centres undefined)	3	4	-4	-18	60*	0	22	12	-5
O=C(C1CCN(CCCc2ccccc2)CC1)N(CCc1ccccc1)Cc1ccccc1	41	11	3	-13	56*	-4	15	24	-43
O=C(Cc1ccc(S(=O)(=O)N2CCOCC2)s1)NCCOc1ccccc1	-7	5	5	.	-2	5	.	.	.
O=C(CN1C(=O)c2cccc3cccc1c23)N1CCN(c2ccccc2)CC1	3	0	1	-15	93*	22	21	5	-16
CC(=O)Nc1ccc(NC(=O)C(C)OC(=O)c2cccc(S(=O)(=O)N3CCCCCC3)c2)cc1 (centres undefined)	9	6	11	.	11	-1	.	.	.
Cc1ccc(C)c(S(=O)(=O)N2CCN(C(=O)c3cccnc3)CC2)c1	21	2	10	-22	-11	5	.	.	.
Cc1ccncc1CNC(=O)c1ccccc1	.	.	.	.	-1	.	.	.	.
CC1(C)CC(N2CCCC2)=CC(=[N+]2CCCC2)C1	19	-24	36	-8	82*	20	86*	34*	35*
CON(c1nc(Cl)nc(N(C)C)n1)S(=O)(=O)c1ccccc1Cl	16	-21	25	-24	88*	18	27	5	-9
COc1ccc(N2CCN(CCNC(=O)c3ccc4nc5ccccc5c(=O)n4c3)CC2)cc1	-16	-3	-14	-25	6	-9	.	.	.
COc1ccc(Cc2n[nH]c(=S)o2)cc1	6	0	2	-27	55	17	19	1	-4
O=C(NC1CC1)c1cccc2c1C(=O)c1ccc(N3CCC(Cc4ccccc4)CC3)cc1S2(=O)=O	17	.	10	.	22	-63	.	.	.
